From PubChem BioAssay (NCI)
Compounds without any hit were thinned out: in the full panel of roughly 83,000, 20% have a hit.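 Cell lines were cultured in 96-well plates, exposed to a single compound concentration, and assessed for percent growth 48 hours later.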 Activity calls are given as the source filed them. The calls were made as follows: active = growth percent below 10; inactive = the rest.

Test system: MOLT-4 leukemia
Experiment: NCI-60 one-dose screen, 48 h (100 = growth as untreated, 0 = no growth, -100 = all killed)
Conditions: 10 µM unless noted

Compound	growth
Cc1ncc(C(=O)Nc2ccc(CN3CCN(C)CC3)c(C(F)(F)F)c2)cc1C#Cc1cnc(NC2CC2)c2ncccc12	-65.4% (active)
COc1cc(NC(C)CCCN)c2nccc(C)c2c1OC (stereo not given)	73.1% (inactive)
CCOC(=O)CCCCCCCCC(=O)OCC	95.2% (inactive)
CCCCCCCCC/C(=N\NC(=O)c1ccncc1)c1ccc(O)c(O)c1O	15.5% (inactive)
C/C=C(/C)C(=O)OC1C=C(CO)C(=O)C(OC(=O)C2(C)OC2C)C1C(C)C (stereo not given)	-3.66% (active)
Cc1nc(NC(=O)NC2CCCCC2)sc1C(=O)NN	116% (inactive)
COc1ccc(Cn2cc3c(c2-c2ccc(OC)cc2)CCc2cnoc2-3)cc1	23.7% (inactive)
CCOC(=O)CSSCC(=O)OCC	90.3% (inactive)
O=C(N/N=C/c1cc(Cl)ccc1O)C(=O)N/N=C/c1cc(Cl)ccc1O	55.9% (inactive)
Nc1nc2c(c3cnccc13)C(c1cccc(Br)c1)Cc1cnccc1-2 (stereo not given)	11.6% (inactive)
COc1ccc(Cn2cc3c(c2-c2ccc(O)cc2)CCc2cnoc2-3)cc1	24.3% (inactive)
COc1cccc(CNC(=O)c2cccc(C3CC(=O)c4c(cc(OC)c(OC)c4OC)O3)c2)c1 (stereo not given)	67% (inactive)
COc1nc(OC)nc(-c2cc(-c3cc(OC)c(OC)c(OC)c3)no2)n1	92.6% (inactive)
O=C(N/N=C/c1ccccc1Cl)c1cccc2ccccc12	112% (inactive)
CCCCCCCCCC[N+](C)(C)C	-0.229% (active)
Cc1nc2c(nnn2-c2ccccc2)c2nc(-c3ccc(Cl)cc3)oc(=O)c12	113% (inactive)
Cc1nc(N)sc1C(=O)NCCO	155% (inactive)
CCCCCCCCCCCCCCCCC(=O)O.CCCCCCCCCCCCCCCCCC(=O)O.CCCCCCCCCCCCCCCCCC(=O)O.CCCCCCCCCCCCCCCCCC(=O)O.CCCCCCCCCCCCCCCCCC(=O)O.CO[CH-]OC12COC1CC(O)C1(C)C(O)C(OC(C)O)C3=C(C)C(OC(=O)C(O)C([NH-])c4ccccc4)CC(O)(C(OC(=O)c4ccccc4)C21)C3(C)C.[Cu+].[Zn].[Zn].[Zn].[Zn].[Zn] (stereo not given)	29% (inactive)
O=S(=O)(O)CCI	120% (inactive)
CC1(C)NCCC[C@]2(C)[C@H]3CC=C4[C@@H]5C[C@](C)(COC(=O)c6ccccc6C(=O)O)CC[C@]5(C)CC[C@@]4(C)[C@]3(C)CC[C@@H]12	20.5% (inactive)

Compound	growth
c1ccc2[nH]c(-c3ccc(OCCCCCOc4ccc(-c5nc6ccccc6[nH]5)cc4)cc3)nc2c1	-19.1% (active)
COc1nc(OC)nc(-c2cc(C(=O)c3ccc(Br)cc3)n3cc(C)cc(C)c23)n1	96.6% (inactive)
CN1CCN(Cc2ccc(NC(=O)c3ccc(C#Cc4c(N)ncc5ccc(F)cc45)cc3)cc2C(F)(F)F)CC1	-55.2% (active)
CC(C)(C)OC(=O)N1C/C(=C\c2ccccc2)C(=O)/C(=C/c2ccccc2)C1	71.8% (inactive)
O=C(CN1C(=O)NC(c2ccccc2)(c2ccccc2)C1=O)c1ccc(N2CCCC2)cc1	70.5% (inactive)
C[C@H]1C[C@@H](n2cnc3c(N)nccc32)[C@H](O)[C@@H]1O	65% (inactive)
Cc1nc2c(nnn2-c2ccccc2)c2nc(-c3ccccc3)oc(=O)c12	112% (inactive)
COc1cc2oc(-c3ccc(NC(=O)c4ccccc4)cc3)cc(=O)c2c(OC)c1OC	92.2% (inactive)
COc1cccc2c1n([O-])c1cccc(OC)c1[n+]2=O	26.3% (inactive)
CC1C(=O)CCCC1=O	95.1% (inactive)
Oc1ccccc1/C=N/N=C/c1c(O)ccc2ccccc12	57.7% (inactive)
FC(F)(F)c1cccc(-c2[nH]ncc2-c2nnnn2-c2ccccc2)c1	27.1% (inactive)
Nc1ccc(S(=O)(=O)c2ccc(NO)cc2)cc1	95.9% (inactive)
Nc1ccc(S(=O)(=O)Nc2cc(F)cc(F)c2)cc1	72.7% (inactive)
CC(C)(C)c1ccc([I+]c2ccc(C(C)(C)C)cc2)cc1	12.1% (inactive)
O=C1NCCN1/N=C/c1c(Cl)nc2n1CCS2	96.6% (inactive)
CC(=O)OCC1O[C@@H](OC(C)=O)[C@@H](NC(=O)NS(=O)(=O)c2ccccc2)C(OC(C)=O)[C@@H]1OC(C)=O (stereo not given in full)	98.6% (inactive)
COc1ccc(Cn2cc3c(c2-c2ccccc2)CCc2cnoc2-3)cc1OC	35.9% (inactive)
CCn1cc(C(=O)O)c(=O)c2cc(F)c(N3CCN(S(=O)(=O)c4ccc(Cl)cc4)CC3)cc21	23.6% (inactive)
Cc1ccc(C(=O)Nc2ccc(CN3CCN(C)CC3)c(C(F)(F)F)c2)cc1C#Cc1cnc(N)c2ccc(C#N)cc12	-8.2% (active)
